Source: PubChem BioAssay (NCATS)
Inconclusive results are not listed. Unmarked numbers belong to inactive results. Calls follow the shape of the dose curve; as a rule, active = well fitted cell-killing curve with a large enough effect; inconclusive = small, poorly fitted or top-dose-only effect; inactive = flat fitted curve, though single readings scatter.

Assay: MultiTox-Fluor Cytotoxicity Assay - LYMP1-001 - Live Cells (AID 947);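 also: 0% = DMSO only and full inhibition = tetraoctylammonium bromide control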
Conditions: LYMP1-001 lymphoblastoid cells, live-cell protease fluorescence viability; series mostly up to 92.2 µM; activity change, negative = cytotoxicity: at the top concentration
Source text: NIH Chemical Genomics Center [NCGC]
NIH Molecular Libraries Screening Centers Network [MLSCN]
National Institutes of Environmental Health Sciences [NIEHS]
National Toxicology Program [NTP]
We have developed a 1536-well cell-based assay for quantitative high throughput screening (qHTS) against a number of cell lines to determine in vitro cytotoxicity of small molecules. This particular assay uses a human lymphoblastoid cell line (LYMP1-001) purchased from Coriell Institute.
NCGC Assay Protocol Summary:
The MultiTox-Fluor Cytotoxicity Assay (Promega) is a homogeneous method to simultaneously measure the relative number of live and dead cells in culture by detecting changes in cell membrane integrity. There are two fluorogenic peptide substrates in the assay reagent. Viable cells are determined when the cell-permeant substrate (GF-AFC) enters the cell and is cleaved by protease from live cells resulting in liberated fluorophore. This live-cell protease activity restricted to viable cells is proportional to cell number. The dead cells are determined by using fluorogenic cell-impermeant peptide substrate (bis-AAF-R110) which cleaved by dead cell proteases leaking from damaged cell membrane.
Using the MultiTox-Fluor Cytotoxicity Assay, the relative number of live cells was measured in the lymphoblastoid cell line with complete culture medium following compound treatment for 16 hours. The assay was performed in opaque black Kalypsys 1536-well plates. In the screen, tetraoctylammonium bromide was used as positive control. Library compounds were measured for their ability to cause acute toxicity in the cell line, as reflected by a decrease in live cell protease activity, in a concentration-dependent manner. […] AC50 values were determined from concentration-response data modeled with the standard Hill equation.
qHTS protocol for MultiTox-Fluor Cytotoxicity assay
[Step] [Parameter] [Value] [Description]
1. Reagent; 5 uL; 2500 lymphoblastoid cells/well
2. Time; 5 hr; 37 C incubation
4. Controls; 23 nL; Tetraoctylammonium bromide 6.4pM to 92 uM
5. Time; 16 hr; 37 C incubation
6. Reagent; 5 uL; MuliTox-Fluor Assay reagent
7. Time; 60 min; Room Temperature
8. Detection; live-cell fluorescence (Ex/Em=405/510); EnVision plate reader
Keywords: cell viability, cytotoxicity, lymphoblastoid cell line, fluorescence, NTPHTS, NTPHTS_NCGC, NIEHS, EPA, DSSTox, MLSMR, MLSCN, NIH Roadmap, qHTS, NCGC

SMILES	activity change, negative = cytotoxicity
CCCCCCCC(=O)OCC(COC(=O)CCCCCCC)OC(=O)CCCCCCC	-19.9%
FC(F)(F)C(Cl)Br (stereo unspecified)	-15.2%
CC(=O)Nc1cccc(O)c1	-6.45%
CC(=O)Nc1ccccc1	-9.95%
CCN(CC)C(=O)c1cccc(C)c1	4.99%
O=C1c2cccc(O)c2C(=O)c2c(O)cccc21	-14.1%
CC1CC(OC(=O)c2ccccc2O)CC(C)(C)C1 (stereo unspecified)	-16.8%
O=C1C(c2[nH]c3ccccc3c2O)=Nc2ccccc21	8.32%
CC(=O)Nc1ccc(C(=O)O)cc1	8.6%
CC(=O)OCC(COC(C)=O)OC(C)=O	-3.77%
Cc1cc(=O)[nH]c(=S)[nH]1	7.38%
C=CCNC(N)=S	-7.64%
COc1ccc(O)cc1	4.24%
CCCCOC(=O)c1ccc(N)cc1	-11.5%
CCCC(O)C(CC)CO (stereo unspecified)	3.51%
Cc1c(N(C)C)c(=O)n(-c2ccccc2)n1C	0.6%
Nc1ccc(S(=O)(=O)c2ccc(N)cc2)cc1	9.29%
Cc1cc(C)nc(NS(=O)(=O)c2ccc(N)cc2)n1	2.94%
CCCCCC(N)=O	-7.08%
O=C(O)CCCCC1CCSS1 (stereo unspecified)	15.6%
O=C(c1ccccc1)C(O)c1ccccc1 (stereo unspecified)	-16.6%
